Shown are actives, neighbours in structure and some others; about 4% of the full set was active somewhere.
Statin myotox sup = suppressors of statin myotoxicity in C2C12 myotubes, primary screen, cell-based, single point, plate reader | rescue of ATP level, % at 7.49 µM | actives 0.78% (n = 330,000) | C2C12 myotubes + simvastatin, ATP luminescence, 48 h; scaled: DMSO 0, geranylgeraniol control 100;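 active means mean ATP rescue above about 67%, or every replicate alone reaching that limit, limit read from the data, passing the limit was not always enough; inconclusive means no clear call, values can overlap the other calls; inactive means mean under the limit and some replicate under it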;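 further: myotubes were challenged with 10 µM simvastatin during compound exposure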
esBAF inh = Bmi1 luciferase reporter increase in mESCs, primary screen, esBAF inhibitor project, mouse ES cells, Bmi1 luciferase knock-in, single point; reporter increase, % at 12.5 µM; AID 602393, 2012; 24 h; 100% = twice the neutral-well signal; actives 2% (n = 350,000); in the data active means activation above about 40%; inconclusive means no clear call, values can overlap the other calls;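 further: a rise in the Bmi1 reporter signal indicates esBAF inhibition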
LMP1 NFkB inh = EBV LMP1-driven NF-kappaB luciferase reporter inhibitors, primary screen, cell-based, luminescence, single point | LMP1-induced NF-kappaB luciferase reporter cells | inhibition, % at 12.5 µM | actives 0.69% (n = 350,000); in the data active means inhibition above about 41%; inconclusive means no clear call, values can overlap the other calls
Wnt act = Wnt/beta-catenin pathway activators, primary screen, cell-based, plate reader, single point; AID 743398, 2014; Wnt/beta-catenin reporter cell assay, activator; actives 1.2% (n = 300,000); activation, % at 9.35 µM; in the data active means activation above about 30%, passing the limit was not always enough; inconclusive means no clear call, values can overlap the other calls
MITF TRPM1 HTS = activators of MITF-driven TRPM1 promoter reporter, primary screen, cell-based, SK-MEL-5, luciferase, single point | activation, % at 12.5 µM | actives 0.75% (n = 300,000) | SK-MEL-5 TRPM1-promoter luciferase, 24 h; % of positive control, neutral wells = 0;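 active means mean activation of at least 80% with every replicate also reaching 80%; inconclusive means mean reaches 80% but some replicate falls short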
MITF TRPM1 inh = inhibitors of MITF-dependent TRPM1 promoter reporter, primary screen, cell-based, SK-MEL-5, single point, luciferase. actives 0.83% (n = 330,000). AID 488899, 2010. SK-MEL-5 TRPM1 promoter luciferase, 24 h. inhibition, % at 12.5 µM;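 active means mean inhibition across replicates of 60% or more, whatever share of single replicates reaches that level; inconclusive means some that reach 60%, reason not given; inactive means mean inhibition across replicates below 60%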
Of the large screens only hits and unclear results are named; the others gave an inactive call.

CC(C)(CN1CCCC1)NS(=O)(=O)c1ccc(Cl)cc1	none
CCOC(=O)CCSc1nc(N2CCOCC2)c2c(c1C#N)CC(C)(C)OC2	LMP1 NFkB inh 63 (no result: Statin myotox sup, esBAF inh)
COc1cccc(-c2nc(CCl)cs2)c1OC	none (no result: Statin myotox sup, esBAF inh)
Cc1cccc(NC(=S)NNC(=O)c2sccc2C)c1	esBAF inh 42 (no result: Wnt act)
O=c1oc2ccccc2c(Nc2ccc3ccccc3c2)c1[N+](=O)[O-]	none (no result: Wnt act, MITF TRPM1 HTS)
C[C@H](CO)N1C[C@H](C)[C@H](CN(C)Cc2ccc(C(=O)O)cc2)Oc2ccc(NS(=O)(=O)c3ccc(Cl)cc3)cc2CC1=O	none (no result: LMP1 NFkB inh, Wnt act, MITF TRPM1 HTS, MITF TRPM1 inh)
COc1ccc(C2c3cc(OC)c(OC)cc3CC3C(=O)OCC32)cc1OC (stereo unspecified)	Statin myotox sup 96 (no result: esBAF inh)
Cc1cccc(/C=N/N2CCN(c3ccccc3)CC2)c1	MITF TRPM1 HTS 100
CCN(CC)C(=O)CN(c1ccc2c(c1)OCO2)S(C)(=O)=O	none
C[C@@H]1CN([C@@H](C)CO)C(=O)Cc2cc(NS(=O)(=O)c3cn(C)cn3)ccc2O[C@@H]1CN(C)Cc1ccccc1	none (no result: LMP1 NFkB inh, Wnt act, MITF TRPM1 HTS, MITF TRPM1 inh)
O=C(Nc1ccc2c(c1)OCCO2)c1cccc(C(=O)Nc2ccc3c(c2)OCCO3)c1	none
O=C(Nc1nc2cc3c(cc2s1)OCO3)c1ccco1	LMP1 NFkB inh 58
CNS(=O)(=O)c1ccc2nc(NC(=O)c3ccc(N4C(=O)CCC4=O)cc3)sc2c1	none (no result: Statin myotox sup, esBAF inh)
CC(C)(C)c1cc[n+](C2=C([O-])c3ccccc3C(=O)/C2=N\S(=O)(=O)c2ccccc2)cc1	none (no result: Statin myotox sup, esBAF inh, LMP1 NFkB inh, MITF TRPM1 HTS, MITF TRPM1 inh)
Cn1c(=O)c(C(=O)NCc2ccc(F)cc2)c(O)c2ccccc21	none
C=CCOc1c(Cl)cc(CNn2cn[nH]c2=S)cc1OC	none (no result: Statin myotox sup, esBAF inh)
COc1ccc(-c2cc3nc4n(c(=O)c3s2)CCC4)cc1	LMP1 NFkB inh 52
COc1cccc(COc2ccc3c(C)cc(=O)oc3c2)c1	esBAF inh 51, Wnt act 46, MITF TRPM1 HTS 114
O=[N+]([O-])c1c(Nc2cccc(O)c2)cc(Cl)c2nonc12	LMP1 NFkB inh 56, MITF TRPM1 inh 77 (no result: MITF TRPM1 HTS)
O=c1oc(/C=C/c2ccccc2)nc2sc3c(c12)CCC3	MITF TRPM1 HTS 105 (no result: Statin myotox sup, esBAF inh)
O=C(Nc1ccc(F)c(Cl)c1)c1csc(COCCO)n1	esBAF inh 51 (no result: LMP1 NFkB inh, MITF TRPM1 HTS, MITF TRPM1 inh)
Cn1c(=O)n(CC(=O)NC2CCCCC2)c(=O)c2ccccc21	Statin myotox sup 72 (no result: MITF TRPM1 HTS)
Cc1ccc(N2CCN(/N=C/c3sccc3C)CC2)cc1	Statin myotox sup 140
Cc1ccc(OCC(=O)N2CCc3ccccc3C2)cc1	none
CC1CC(C)C(=O)C(C(CC2CC(=O)NC(=O)C2)OC(=O)CC(=O)c2ccccc2)C1 (stereo unspecified)	Statin myotox sup inconclusive, LMP1 NFkB inh 52
Cc1cc(C(N)=O)c2ccccc2n1	none (no result: Wnt act)
Cc1ccc(SCc2cc(-c3ccc(Cl)cc3)no2)cc1	none (no result: Statin myotox sup, esBAF inh, Wnt act)
Nc1ccc2oc(-c3ccccn3)nc2c1	Wnt act 44
O=C(O)c1cccc(N/N=C/c2cccc3ccccc23)c1	LMP1 NFkB inh 48, MITF TRPM1 inh 81
Cc1cc(C)cc(-n2c(O)c(C=NC3CCS(=O)(=O)C3)c3ccccc3c2=O)c1 (stereo unspecified)	none (no result: Wnt act)
O=[N+]([O-])c1ccc(C=CC=Cc2ccccc2)cc1	esBAF inh 55.9 (no result: MITF TRPM1 HTS, MITF TRPM1 inh)
CCCC(=O)Nc1nc2ccc(C(=O)OCC)cc2s1	esBAF inh 65, MITF TRPM1 HTS 92
Cc1cc2occ(CC(=O)NC3=NCCS3)c2cc1C(C)C	none (no result: Wnt act)
CC1CCN(C(=O)c2[nH]cnc2C(=O)N[C@H](C)c2ccccc2)CC1	none
Cc1ccc(-c2cc(C(=O)Nc3cc(C)ccc3O)no2)cc1	none (no result: MITF TRPM1 HTS)
Cc1nc(N2CCN(C)CC2)c2c3c(sc2n1)CCCC3	none (no result: MITF TRPM1 HTS)
Cc1ccc(C(=O)OCn2ncc(Cl)c(Cl)c2=O)cc1	LMP1 NFkB inh 89, MITF TRPM1 inh 105 (no result: Wnt act)
COc1ccc(/C(C#N)=C/c2cccnc2)cc1	esBAF inh 42
COC(=O)Cc1[nH]n(-c2nc3ccccc3s2)c(=O)c1C(C)=Nc1ccc(Cl)cc1	MITF TRPM1 inh 80 (no result: Statin myotox sup, esBAF inh)
CCC(=O)OCCNc1cc(Sc2nc3ccccc3s2)c2nonc2c1[N+](=O)[O-]	Statin myotox sup 102
COc1ccccc1NC(=S)NN=C(C)c1ccccn1	LMP1 NFkB inh inconclusive
CCCCN(CCCC)CC(O)CN1C(=O)NC(C)(C)C1=O (stereo unspecified)	none (no result: Statin myotox sup, esBAF inh, Wnt act)
Cc1ccc(CN2C(=O)CCC2C(=O)NCc2ccc(F)cc2)cc1 (stereo unspecified)	none (no result: Statin myotox sup, esBAF inh, Wnt act)
COc1ccc2nc(Nc3nc(C)c(C(C)=O)s3)sc2c1	Wnt act 56
CC(=O)c1ccc(NC(=O)CCOc2cc(C)ccc2C)cc1	none (no result: Statin myotox sup, esBAF inh)
CCOC(=O)Cc1csc(NC(=O)CC)n1	none
COC(=O)c1ccc(COc2ccccc2/C=N/Nc2cccc(C(=O)O)c2)cc1	none (no result: Statin myotox sup, esBAF inh)
Cc1cc(C)cc(Oc2ccc(-c3nnc(-c4ccccc4)o3)cc2[N+](=O)[O-])c1	none (no result: Statin myotox sup, esBAF inh)
COc1ccc(CNCC2COc3ccccc3O2)cc1 (stereo unspecified)	none
COc1ccc(Cl)cc1NC(=O)CN1CCCCCC1	none (no result: Statin myotox sup, esBAF inh)
Nc1ccc2c3c(ccc([N+](=O)[O-])c13)CC2	none (no result: MITF TRPM1 HTS, MITF TRPM1 inh)
Cc1noc(C)c1S(=O)(=O)Nc1cccc2c1O[C@H](CN(C)S(C)(=O)=O)[C@H](C)CN([C@@H](C)CO)C2=O	none (no result: LMP1 NFkB inh, Wnt act, MITF TRPM1 HTS, MITF TRPM1 inh)
O=C(CCCC1=NS(=O)(=O)c2ccccc2N1)Nc1ccccc1	none
COc1ccc(CC2(C)OC(c3ccc(C)cc3)=NN2C(C)=O)cc1 (stereo unspecified)	none (no result: Statin myotox sup, esBAF inh, Wnt act)
Cn1cc(CNCc2cn[nH]c2-c2ccc(F)cc2)c(-c2ccc3c(c2)OCCO3)n1	Wnt act 37 (no result: Statin myotox sup, esBAF inh)
COc1ccc(COc2ccccc2C(N)=O)cc1F	Statin myotox sup 109
Cc1ccc(Cn2c(SCC(=O)NCc3ccco3)nc3ccsc3c2=O)cc1	none (no result: Wnt act)
[O-]/[N+](=C\C=C\c1ccccc1)c1ccccc1	MITF TRPM1 HTS 93.6
CC=Cc1ccc2n(c1=O)C[C@@H]1[C@@H](CO)[C@H](C(=O)Nc3ccc(-c4ccccc4)cc3)N(C)[C@H]21 (mixture of isomers)	esBAF inh 61 (no result: LMP1 NFkB inh, Wnt act, MITF TRPM1 HTS, MITF TRPM1 inh)
COCC#Cc1ccc2c(c1)O[C@@H](CN(C)C(=O)NC(C)C)[C@@H](C)CN([C@@H](C)CO)S2(=O)=O	none (no result: LMP1 NFkB inh, Wnt act, MITF TRPM1 HTS, MITF TRPM1 inh)
Cc1ccc(-n2nnc(-c3cc4ccccc4n3C)n2)cc1	esBAF inh 58
CN(C)S(=O)(=O)c1ccc(-c2csc(N/N=C/c3ccco3)n2)cc1	MITF TRPM1 inh 72 (no result: Statin myotox sup, esBAF inh)
Nn1c(-c2cccs2)nc2sc3c(c2c1=O)CCCC3	none (no result: Wnt act)
COc1cc(/C=N/Nc2ccc(C(F)(F)F)cn2)ccc1O	Wnt act 31 (no result: Statin myotox sup, esBAF inh)
Cc1ccc2occ(/C=C/C(=O)c3ccccc3O)c(=O)c2c1	esBAF inh 51 (no result: Statin myotox sup)
COC(=O)c1c(NC(=O)c2ccco2)sc(C(=O)Nc2ccc(F)cc2)c1C	MITF TRPM1 HTS 109.4 (no result: Statin myotox sup, esBAF inh)

Screening results deposited in PubChem by Broad Institute.
